# Assay results as given in ChEMBL document CHEMBL2218924, “A broad activity screen in support of a chemogenomic map for kinase signalling research and drug discovery” (Biochem J, 2013).
# Legend:
# [1] = target: MAP kinase-activated protein kinase 3 (Homo sapiens) (UniProt Q16644); conditions: at 1 µM
# [2] = target: T1, Serine/threonine-protein kinase STK11 (Homo sapiens) (UniProt Q15831); conditions: at 1 µM
# T1 sequence (whole entry): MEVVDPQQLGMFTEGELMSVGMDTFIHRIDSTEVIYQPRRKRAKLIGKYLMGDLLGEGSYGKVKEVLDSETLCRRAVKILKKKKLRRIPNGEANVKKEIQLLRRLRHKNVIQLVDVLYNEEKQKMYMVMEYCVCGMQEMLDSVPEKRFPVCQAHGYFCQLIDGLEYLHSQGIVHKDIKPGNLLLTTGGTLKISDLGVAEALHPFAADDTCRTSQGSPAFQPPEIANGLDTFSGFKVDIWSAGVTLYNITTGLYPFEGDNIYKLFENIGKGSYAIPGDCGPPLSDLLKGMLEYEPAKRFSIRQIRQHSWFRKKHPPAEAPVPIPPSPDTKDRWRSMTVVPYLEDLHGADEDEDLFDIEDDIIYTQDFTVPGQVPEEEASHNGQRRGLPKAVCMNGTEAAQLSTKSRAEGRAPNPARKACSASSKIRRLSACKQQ
# [3] = target: T1, Serine/threonine-protein kinase STK11 (Homo sapiens); conditions: at 10 µM
# [4] = target: Serine/threonine-protein kinase 10 (Homo sapiens) (UniProt O94804); conditions: at 1 µM
# Sequence of Serine/threonine-protein kinase 10 (Homo sapiens) (O94804 whole entry, looked up): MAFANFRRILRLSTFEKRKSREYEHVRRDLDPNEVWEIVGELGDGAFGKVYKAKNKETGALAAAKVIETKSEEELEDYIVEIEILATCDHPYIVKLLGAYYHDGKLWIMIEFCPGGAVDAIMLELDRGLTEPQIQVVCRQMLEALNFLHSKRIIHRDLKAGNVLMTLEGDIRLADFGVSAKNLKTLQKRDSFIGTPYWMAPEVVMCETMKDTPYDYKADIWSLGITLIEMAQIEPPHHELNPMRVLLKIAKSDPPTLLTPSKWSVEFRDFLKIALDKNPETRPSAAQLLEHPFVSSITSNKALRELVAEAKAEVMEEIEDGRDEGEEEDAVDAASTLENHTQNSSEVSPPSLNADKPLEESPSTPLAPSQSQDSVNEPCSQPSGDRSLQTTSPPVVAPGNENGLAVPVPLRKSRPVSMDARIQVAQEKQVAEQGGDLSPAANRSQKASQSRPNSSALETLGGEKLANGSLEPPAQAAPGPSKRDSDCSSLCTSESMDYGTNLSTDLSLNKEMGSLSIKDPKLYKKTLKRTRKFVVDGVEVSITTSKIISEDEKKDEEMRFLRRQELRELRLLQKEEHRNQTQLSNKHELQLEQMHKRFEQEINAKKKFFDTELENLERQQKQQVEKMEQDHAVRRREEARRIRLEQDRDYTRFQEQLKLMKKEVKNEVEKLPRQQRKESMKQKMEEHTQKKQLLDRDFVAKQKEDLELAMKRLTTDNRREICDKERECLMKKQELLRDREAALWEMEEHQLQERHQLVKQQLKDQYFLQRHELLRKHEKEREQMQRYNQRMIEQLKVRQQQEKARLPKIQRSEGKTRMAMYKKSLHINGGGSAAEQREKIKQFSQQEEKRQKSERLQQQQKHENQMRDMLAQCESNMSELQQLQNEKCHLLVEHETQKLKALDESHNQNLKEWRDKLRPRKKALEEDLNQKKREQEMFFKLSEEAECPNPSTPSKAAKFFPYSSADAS
# [5] = target: Serine/threonine-protein kinase 10 (Homo sapiens) (UniProt O94804); conditions: at 10 µM
# [6] = target: Tyrosine-protein kinase Lck (Homo sapiens) (UniProt P06239); conditions: at 1 µM
# Sequence of Tyrosine-protein kinase Lck (Homo sapiens) (P06239 2-509 limits assumed): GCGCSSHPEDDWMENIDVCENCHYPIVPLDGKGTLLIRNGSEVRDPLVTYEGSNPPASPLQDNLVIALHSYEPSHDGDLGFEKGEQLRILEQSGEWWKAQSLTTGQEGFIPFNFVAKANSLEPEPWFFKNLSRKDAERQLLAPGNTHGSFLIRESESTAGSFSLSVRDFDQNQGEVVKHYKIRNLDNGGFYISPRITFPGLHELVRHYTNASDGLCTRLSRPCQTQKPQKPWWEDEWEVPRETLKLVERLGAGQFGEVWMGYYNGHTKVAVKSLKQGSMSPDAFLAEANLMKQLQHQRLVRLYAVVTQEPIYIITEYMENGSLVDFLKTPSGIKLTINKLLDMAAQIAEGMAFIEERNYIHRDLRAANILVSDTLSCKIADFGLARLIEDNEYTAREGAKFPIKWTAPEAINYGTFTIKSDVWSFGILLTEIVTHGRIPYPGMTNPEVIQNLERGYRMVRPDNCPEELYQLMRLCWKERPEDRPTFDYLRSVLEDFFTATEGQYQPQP
# [7] = target: Tyrosine-protein kinase Lck (Homo sapiens) (UniProt P06239); conditions: at 10 µM
# [8] = target: Tyrosine-protein kinase Lck (Homo sapiens) (UniProt P06239); conditions: at 1 µM; remark: listed apart in the source
# [9] = target: Tyrosine-protein kinase Lck (Homo sapiens) (UniProt P06239); conditions: at 10 µM; remark: listed apart in the source
# [10] = target: Tyrosine-protein kinase Lyn (Homo sapiens) (UniProt P07948); conditions: at 1 µM
# Sequence of Tyrosine-protein kinase Lyn (Homo sapiens) (P07948 2-512 limits assumed): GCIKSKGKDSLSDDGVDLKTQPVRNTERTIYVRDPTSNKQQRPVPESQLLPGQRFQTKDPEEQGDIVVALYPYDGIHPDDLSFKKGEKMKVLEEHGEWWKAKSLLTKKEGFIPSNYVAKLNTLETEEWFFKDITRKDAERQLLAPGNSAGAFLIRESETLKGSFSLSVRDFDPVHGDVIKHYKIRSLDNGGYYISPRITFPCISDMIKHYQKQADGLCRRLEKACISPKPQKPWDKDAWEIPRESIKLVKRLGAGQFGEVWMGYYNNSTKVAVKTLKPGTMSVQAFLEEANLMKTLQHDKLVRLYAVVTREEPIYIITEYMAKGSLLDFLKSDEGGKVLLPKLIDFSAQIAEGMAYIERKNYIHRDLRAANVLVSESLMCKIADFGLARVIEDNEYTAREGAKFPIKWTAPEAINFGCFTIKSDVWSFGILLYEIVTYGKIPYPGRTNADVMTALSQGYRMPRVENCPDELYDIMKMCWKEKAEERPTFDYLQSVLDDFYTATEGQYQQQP
# [11] = target: Tyrosine-protein kinase Lyn (Homo sapiens) (UniProt P07948); conditions: at 10 µM
# [12] = target: Mitogen-activated protein kinase 3 (Homo sapiens) (UniProt P27361); conditions: at 1 µM
# Sequence of Mitogen-activated protein kinase 3 (Homo sapiens) (P27361 whole entry): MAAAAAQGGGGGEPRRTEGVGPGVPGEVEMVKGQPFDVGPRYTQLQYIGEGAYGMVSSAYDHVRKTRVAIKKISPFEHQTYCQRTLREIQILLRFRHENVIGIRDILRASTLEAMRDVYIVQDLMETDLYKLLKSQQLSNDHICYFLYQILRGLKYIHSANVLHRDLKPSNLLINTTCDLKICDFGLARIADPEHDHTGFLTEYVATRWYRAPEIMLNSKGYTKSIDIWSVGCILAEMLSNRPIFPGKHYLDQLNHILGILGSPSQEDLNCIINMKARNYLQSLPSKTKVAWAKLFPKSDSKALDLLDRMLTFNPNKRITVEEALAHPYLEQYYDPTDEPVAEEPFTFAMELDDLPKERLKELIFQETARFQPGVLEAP
# [13] = target: Mitogen-activated protein kinase 3 (Homo sapiens) (UniProt P27361); conditions: at 10 µM
# [14] = target: Mitogen-activated protein kinase 1 (Homo sapiens) (UniProt P28482); conditions: at 1 µM
# Sequence of Mitogen-activated protein kinase 1 (Homo sapiens) (P28482 whole entry): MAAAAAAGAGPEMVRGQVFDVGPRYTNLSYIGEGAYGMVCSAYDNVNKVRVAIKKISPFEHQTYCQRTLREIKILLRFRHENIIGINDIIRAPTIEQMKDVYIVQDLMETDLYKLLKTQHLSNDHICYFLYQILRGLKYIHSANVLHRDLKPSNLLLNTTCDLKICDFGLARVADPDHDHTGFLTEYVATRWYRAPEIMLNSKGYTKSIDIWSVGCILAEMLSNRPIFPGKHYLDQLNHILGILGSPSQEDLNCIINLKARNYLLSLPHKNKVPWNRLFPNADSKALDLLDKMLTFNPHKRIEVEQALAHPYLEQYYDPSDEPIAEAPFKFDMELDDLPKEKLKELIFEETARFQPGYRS
# [15] = target: Mitogen-activated protein kinase 1 (Homo sapiens) (UniProt P28482); conditions: at 10 µM
# [16] = target: MAP kinase-activated protein kinase 2 (Homo sapiens) (UniProt P49137); conditions: at 1 µM
# Sequence of MAP kinase-activated protein kinase 2 (Homo sapiens) (P49137 whole entry, looked up): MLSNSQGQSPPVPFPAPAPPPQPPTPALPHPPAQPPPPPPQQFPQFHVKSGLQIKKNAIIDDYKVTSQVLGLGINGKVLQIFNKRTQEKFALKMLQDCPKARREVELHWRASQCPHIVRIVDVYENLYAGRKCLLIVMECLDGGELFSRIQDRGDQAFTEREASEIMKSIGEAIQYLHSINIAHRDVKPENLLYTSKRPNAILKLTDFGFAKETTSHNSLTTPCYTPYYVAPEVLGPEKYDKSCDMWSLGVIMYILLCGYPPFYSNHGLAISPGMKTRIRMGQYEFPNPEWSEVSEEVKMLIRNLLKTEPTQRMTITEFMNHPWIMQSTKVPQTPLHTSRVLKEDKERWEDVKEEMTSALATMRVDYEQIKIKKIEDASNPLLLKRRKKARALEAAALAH
# [17] = target: MAP kinase-activated protein kinase 2 (Homo sapiens) (UniProt P49137); conditions: at 10 µM
# [18] = target: MAP kinase-activated protein kinase 3 (Homo sapiens) (UniProt Q16644); conditions: at 10 µM
# [19] = target: Serine/threonine-protein kinase MARK1 (Homo sapiens) (UniProt Q9P0L2); conditions: at 1 µM
# Sequence of Serine/threonine-protein kinase MARK1 (Homo sapiens) (Q9P0L2 whole entry, looked up): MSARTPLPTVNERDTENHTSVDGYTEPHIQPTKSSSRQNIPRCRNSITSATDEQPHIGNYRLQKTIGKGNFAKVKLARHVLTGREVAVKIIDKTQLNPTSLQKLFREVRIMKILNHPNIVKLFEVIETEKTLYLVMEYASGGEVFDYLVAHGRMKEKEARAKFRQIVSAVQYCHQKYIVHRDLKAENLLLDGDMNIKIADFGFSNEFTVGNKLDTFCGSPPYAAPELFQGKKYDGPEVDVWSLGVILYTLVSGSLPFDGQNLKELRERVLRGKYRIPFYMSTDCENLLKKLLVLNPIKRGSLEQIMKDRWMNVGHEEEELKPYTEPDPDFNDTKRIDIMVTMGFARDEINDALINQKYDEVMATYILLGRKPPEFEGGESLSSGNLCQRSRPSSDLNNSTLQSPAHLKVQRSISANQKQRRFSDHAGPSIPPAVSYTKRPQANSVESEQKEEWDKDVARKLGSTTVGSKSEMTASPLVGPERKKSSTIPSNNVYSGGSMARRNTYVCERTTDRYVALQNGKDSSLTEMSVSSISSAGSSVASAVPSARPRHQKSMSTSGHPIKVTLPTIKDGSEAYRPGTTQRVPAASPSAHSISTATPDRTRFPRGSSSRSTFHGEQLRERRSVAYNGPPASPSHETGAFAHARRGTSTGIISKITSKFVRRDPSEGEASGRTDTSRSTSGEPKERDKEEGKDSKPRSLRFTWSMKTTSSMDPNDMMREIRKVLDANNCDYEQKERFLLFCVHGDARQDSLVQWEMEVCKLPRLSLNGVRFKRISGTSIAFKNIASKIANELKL
# [20] = target: Serine/threonine-protein kinase MARK1 (Homo sapiens) (UniProt Q9P0L2); conditions: at 10 µM
# Sequence of MAP kinase-activated protein kinase 3 (Homo sapiens) (Q16644 whole entry, looked up): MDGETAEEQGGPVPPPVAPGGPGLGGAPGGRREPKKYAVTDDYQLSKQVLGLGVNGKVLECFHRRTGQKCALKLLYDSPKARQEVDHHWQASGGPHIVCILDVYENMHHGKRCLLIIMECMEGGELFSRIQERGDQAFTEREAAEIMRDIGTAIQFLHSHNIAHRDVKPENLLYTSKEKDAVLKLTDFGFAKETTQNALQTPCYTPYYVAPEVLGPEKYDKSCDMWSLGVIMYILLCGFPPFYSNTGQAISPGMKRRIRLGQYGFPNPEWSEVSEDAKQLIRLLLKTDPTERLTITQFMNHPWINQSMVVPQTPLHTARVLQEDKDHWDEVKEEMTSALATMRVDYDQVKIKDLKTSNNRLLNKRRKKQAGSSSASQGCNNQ
structure (smiles),measurement,setting,value
COc1ccc(S(=O)(=O)N(CCO)c2ccccc2CN(C)C/C=C/c2ccc(Cl)cc2)cc1,residual activity,[1],118%
O=c1[nH]c2ccccc2n1C1CCN(Cc2ccc(-c3nc4cc5[nH]cnc5cc4nc3-c3ccccc3)cc2)CC1,residual activity,[2],94%
same,residual activity,[3],97%
same,residual activity,[4],109%
same,residual activity,[5],90%
same,residual activity,[6],147%
same,residual activity,[7],125%
same,residual activity,[8],94%
same,residual activity,[9],44%
same,residual activity,[10],96%
same,residual activity,[11],53%
same,residual activity,[12],105%
same,residual activity,[13],67%
same,residual activity,[14],108%
same,residual activity,[15],107%
same,residual activity,[16],107%
same,residual activity,[17],103%
same,residual activity,[1],106%
same,residual activity,[18],90%
same,residual activity,[19],99%
same,residual activity,[20],90%
CCN(CC)CCCCN1c2ccccc2Oc2ccc(Cl)cc21,residual activity,[1],115%
O=C1NC(=O)c2c1c1c3ccccc3n3c1c1c2c2ccccc2n1C1CCC3O1,residual activity,[6],50%
same,residual activity,[7],62%
same,residual activity,[8],70%
same,residual activity,[9],71%
same,residual activity,[10],10%
same,residual activity,[11],10%
same,residual activity,[12],128%
same,residual activity,[13],83%
same,residual activity,[1],95%
same,residual activity,[18],95%
same,residual activity,[19],38%
same,residual activity,[20],29%
Nc1cccc(-c2cc3c(Oc4cccc(O)c4)ncnc3[nH]2)c1,residual activity,[1],126%
COc1ccc2c(c1)/C(=C/c1cnc[nH]1)C(=O)N2,residual activity,[2],81%
same,residual activity,[3],24%
same,residual activity,[4],60%
same,residual activity,[5],19%
same,residual activity,[10],72%
same,residual activity,[11],17%
same,residual activity,[14],97%
same,residual activity,[15],35%
same,residual activity,[16],99%
same,residual activity,[17],99%
same,residual activity,[18],123%
same,residual activity,[19],32%
same,residual activity,[20],4%
O=C1Nc2ccc3ncsc3c2/C1=C/c1c[nH]cn1,residual activity,[2],21%
same,residual activity,[3],1%
same,residual activity,[4],29%
same,residual activity,[5],7%
same,residual activity,[6],55%
same,residual activity,[7],17%
same,residual activity,[8],44%
same,residual activity,[9],23%
same,residual activity,[10],46%
same,residual activity,[11],6%
same,residual activity,[12],5%
same,residual activity,[13],0%
same,residual activity,[14],4%
same,residual activity,[15],-3%
same,residual activity,[16],82%
same,residual activity,[17],67%
same,residual activity,[1],103%
same,residual activity,[18],99%
same,residual activity,[19],9%
same,residual activity,[20],0%
COc1ccc2c(c[n+](C)c3c4cc5c(cc4ccc23)OCO5)c1OC,residual activity,[3],90%
same,residual activity,[4],100%
same,residual activity,[5],93%
same,residual activity,[8],80%
same,residual activity,[9],79%
same,residual activity,[10],83%
same,residual activity,[11],65%
same,residual activity,[13],81%
same,residual activity,[16],94%
same,residual activity,[17],94%
same,residual activity,[1],99%
same,residual activity,[18],53%
same,residual activity,[19],98%
same,residual activity,[20],91%
CCc1nc(-c2ccc(OC)cc2)[nH]c1-c1ccncc1,residual activity,[5],48%
same,residual activity,[12],100%
same,residual activity,[16],64%
same,residual activity,[17],82%
same,residual activity,[1],121%
same,residual activity,[18],118%
c1ccc(-c2n[nH]c3c2oc2ccccc23)cc1,residual activity,[1],94%
Cc1nc2cc3nc(-c4cccs4)cnc3cc2n1C,residual activity,[1],114%
Nc1ncnc2[nH]nc(Nc3ccc(F)cc3)c12,residual activity,[1],107%
CNc1cc2c(Nc3cccc(Br)c3)ncnc2cn1,residual activity,[1],117%
CN[C@@H]1C[C@H]2O[C@@](C)([C@@H]1OC)n1c3ccccc3c3c4c(c5c6ccccc6n2c5c31)C(=O)NC4,residual activity,[18],46%
